Source: PubChem BioAssay (several laboratories)
The list is not random: actives were taken first. Their share in the collection is about 4.8%.
STAT1 activator: activators of IFN-gamma induced STAT1 signaling; NIH 3T3 STAT1-luciferase reporter, luminescence; 100% = IFN-gamma alone, no compound; activation (% of control), % at 5.5 µM; hit rate 2.6% among 200,000;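 active = activation above the screen-wide mean activation plus 3 SD, cut at about 130% in these data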
Wee1 stabilizer: inhibitors of human Wee1 degradation. P30291. HeLa Luc-Wee1K328M stability, luciferase luminescence; 100% = proteasome inhibitor MG132 effect. reporter increase, % at 5 µM. hit rate 1.2% among 220,000;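 active = activation above the mean of all tested compounds plus 3 SD, set per screening run, cut at about 8.8% in these data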;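 note: cells exposed to compound for 20 h before luminescence read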
Target sequence (P30291 whole entry K328M): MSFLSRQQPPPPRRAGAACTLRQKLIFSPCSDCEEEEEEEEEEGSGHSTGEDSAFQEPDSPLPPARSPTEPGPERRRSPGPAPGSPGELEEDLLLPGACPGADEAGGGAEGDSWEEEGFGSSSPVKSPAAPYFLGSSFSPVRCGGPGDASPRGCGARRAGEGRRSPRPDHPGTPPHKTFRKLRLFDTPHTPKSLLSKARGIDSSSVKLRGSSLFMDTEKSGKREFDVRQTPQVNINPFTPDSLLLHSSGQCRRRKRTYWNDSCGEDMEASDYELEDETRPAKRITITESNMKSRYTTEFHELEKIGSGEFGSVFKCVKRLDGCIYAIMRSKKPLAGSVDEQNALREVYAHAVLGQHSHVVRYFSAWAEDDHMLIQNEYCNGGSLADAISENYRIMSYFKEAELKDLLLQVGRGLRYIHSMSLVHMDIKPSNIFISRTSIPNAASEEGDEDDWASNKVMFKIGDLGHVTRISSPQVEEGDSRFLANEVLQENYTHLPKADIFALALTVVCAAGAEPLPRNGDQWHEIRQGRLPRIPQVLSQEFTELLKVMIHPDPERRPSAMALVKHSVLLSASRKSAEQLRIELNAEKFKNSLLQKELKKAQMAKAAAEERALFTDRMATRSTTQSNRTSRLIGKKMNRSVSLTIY
APP 5UTR inh: APP translation inhibition; hit rate 0.82% among 190,000; inhibition, % at 2 µM; AID 1285; SH-SY5Y APP 5'UTR-luciferase reporter, luminescence;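 active = inhibition above a set limit, derived from the sample mean plus 3 SD, cut at about 45% in these data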
APP 5'UTR act: activates APP 5'UTR luciferase reporter; hit rate 1% among 190,000; SH-SY5Y APP 5'UTR luciferase reporter, luminescence; zero percent = DMSO vehicle wells; activation, % at 2 µM; AID 1276;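 active = activation above a set limit, based on mean plus 3 SD of controls, cut at about 140% in these data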
NF-kB expr up: compounds increasing NF-kB expression in human neuronal cells; fold change at 12.5 µM; AID 1239; hit rate 1.6% among 190,000; NF-kB reporter expression; stronger effect = higher value; in the data active = fold change above about 3.3
Hsp70 activator: Hsp70 transcriptional activation, primary screen; HeLa Hsp70 promoter luciferase reporter, luminescence; scaled: vehicle 0, proteasome-inhibitor control 100%; AID 1203; activation, % at 10 µM; hit rate 0.04% among 200,000;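 active = activation above the mean across all tested compounds plus 3 SD, cutoff set per campaign, cut at about 5.5% in these data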
A number is an active result; i = inactive; nt = no result given.

SMILES	STAT1 activator	Wee1 stabilizer	APP 5UTR inh	APP 5'UTR act	NF-kB expr up	Hsp70 activator
Cc1ccc(C2=N/C(=C\N3CCCCC3)C(=O)O2)cc1	141.6	i	i	i	i	i
CN(C)/C=N/c1ncnc2c1cnn2-c1ccc(C(F)(F)F)cn1	i	i	i	i	i	i
O=C(NCc1ccc(F)cc1)c1cnn2ccccc12	132	i	i	i	i	i
CCS(=O)(=O)Nc1ccc(-c2nc3cccnc3s2)cc1	i	i	i	197	i	i
CC(=O)c1cccc(CN2CCN(C3CCCCC3)C(CCO)C2)c1 (configuration not stated)	nt	i	nt	nt	nt	nt
O=C(Cn1ncc(N2CCCC2)c(Cl)c1=O)c1ccc(Cl)cc1	136	i	i	i	i	i
FC(F)(F)c1ccccc1NC(=S)N/N=C1\CC2CC=CC12 (configuration not stated)	i	i	86	i	i	i
CC(C)CC(NS(=O)(=O)c1cccc(C(=O)O)c1)C(=O)O (configuration not stated)	i	i	i	i	i	i
CNC(=S)N/N=C/c1ccc(C(C)C)cc1	129	i	i	i	nt	i
c1ccc(Nc2ncnc3c2oc2ccccc23)cc1	132	i	i	i	i	i
CCOC(=O)C1CCN(c2c(N(C)Cc3ccco3)c(=O)c2=O)CC1	i	i	i	i	i	i
COc1ccc(-c2ocnc2C(=O)N2CCN(Cc3cccnc3)CC2)cc1	nt	i	nt	nt	nt	nt
Cc1cc(C)c2c(N)c3cccc(C)c3nc2n1	148	i	i	i	i	i
COc1ccc(N=Cc2nc(-c3ccco3)oc2O)cc1	136	i	i	i	i	i
COCCNC(=O)c1ccccc1NC(=O)COc1ccccc1	i	i	i	i	i	i
CCOC(=O)C(C)n1nc(/C=C/c2ccc(OC)cc2)ccc1=O (configuration not stated)	i	i	i	i	i	i
Cc1cccc(Nc2nn3c(=O)c4ccccc4nc3s2)c1	132	i	i	i	i	i
Cc1ccc(C2=N/C(=C/N3CCOCC3)C(=O)O2)cc1	128.6	i	i	i	i	i
Cc1c(CN(C)C)c2c(n1Cc1ccccc1)C(=O)c1ccc(Br)cc1-2	i	i	i	i	i	i
O=C(N/N=C/c1ccccc1C(F)(F)F)c1ccc(O)cc1	130	i	i	i	i	i
Cc1cccc(C(=O)Nc2sc3c(c2C#N)CCCCC3)c1	i	i	i	178	3.6	i
COc1ccc(NC(=O)Nc2cccc(OC)c2)cc1	i	i	i	i	nt	i
COC(=O)c1sccc1N/N=C/c1ccc(OC)c(OC)c1OC	129	i	i	i	i	i
CCOC(=O)c1[nH]c2ccc(OC)cc2c1NC(=O)NC(C)C	i	i	i	i	i	i
Cn1cc(/C=N/n2cnc3scc(-c4ccccc4)c3c2=O)c2ccccc21	i	i	92	i	i	i
SMILES	STAT1 activator	Wee1 stabilizer	APP 5UTR inh	APP 5'UTR act	NF-kB expr up	Hsp70 activator
COc1cccc(NC(=O)Nc2ccc3nsnc3c2)c1	131	i	nt	nt	i	i
Cc1c(CN(C)C)c2c(n1C)C(=O)c1ccc(Br)cc1-2	i	i	i	i	3.3	i
COC(=O)C1=C(N)Oc2cc(N(C)C)ccc2C1c1ccccc1OC (configuration not stated)	i	i	66	i	i	i
Cc1ccn2c(Nc3ccccc3)c(-c3ccccn3)nc2c1	i	i	59	i	i	i
O=C(NCCc1c[nH]c2ccccc12)/C(=C\c1cccs1)NC(=O)c1ccccc1	i	i	i	i	i	i
CCC(=O)Nc1nc2c(OC)ccc(OC)c2s1	i	i	i	i	i	i
Cc1ccc(C)c(NC(=S)c2ccccn2)c1	i	i	i	i	15	i
Cc1ccc(CSc2nnc(CNc3ccc(F)cc3)o2)cc1	i	9.6	i	i	i	i
CCCSc1nn2c(=O)c3ccccc3nc2s1	i	i	i	i	i	i
